This note sets out measurements from PubChem BioAssay (NCI).

Assay in all cases: NCI-60 one-dose screen, 48 h (100 = growth as untreated, 0 = no growth, -100 = all killed)
What all share (details): 10 µM unless noted

For assay [1], the system named is NCI-H23 lung.
Assay [2] concerns NCI-H226 lung.
Assay [3] concerns NCI-H322M lung.
Assay [4] has as its system HOP-62 NSCLC.
In assay [5] the test system is NCI-H460 lung.
For assay [6], the system named is HOP-92 NSCLC.
Assay [7] has as its system NCI-H522 lung.
Assay [8] relates to A549/ATCC NSCLC.
Assay [9] relates to COLO 205 colon.
Assay [10] deals with 786-0 renal.

Compounds without any hit were thinned out: in the full panel of roughly 83,000, 20% have a hit.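 Percent growth is the endpoint: 0 to 100 indicates growth inhibition (40 means 60% inhibition), 0 means no net growth, and negative values indicate cell death.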 Values without a mark were called inactive. Activity calls are given as the source filed them. How the source made its calls: active means growth percent below 10; inactive means the rest.

As for `O=C(CCN1CCCC1)c1ccc([N+](=O)[O-])cc1`, the growth in assay [1] was 101%; in assay [2], 99.1%; in assay [3], 101%; in assay [4] it was 98.2%; in [5] it was 108%; in assay [6], 109%. For the same compound, the figures for the growth in assay [7], in assay [8] and in [9] were 2.13% (active), 101% and 107%, respectively.
Turning to `COc1cc(/C=N/NC(=O)c2cnn3c2NC(c2ccccc2)C3)ccc1OCc1ccccc1` (centres undefined), the growth in [1] was 32.8%; in [2] it was 40.2%; in [3], 28.6%; in [4], -1.18% (active); in assay [5], -54% (active); in [6] it was 7.9% (active). The growth in assay [7] is 19.1%; in [8], -29.8% (active); in [10], 0.422% (active); in [9], -2.34% (active).
Regarding `O=C(NO)c1ccc(-n2nc(-c3ccccc3)c3ccccc32)cc1`, the growth was 49.9% in assay [1]; 56.4% in assay [2]; 46.9% in [3]; 29.7% in [4]; 26.6% in assay [5]; 62.9% in assay [6]. Moreover, the growth in [7] is 6.17% (active); in [8] it was 41.7%; in assay [9], 49%.
As for `Cn1cc(-c2csc(-c3c[nH]c4ccccc34)n2)c2ccnc(Cl)c21`, the growth in [1] is 86.9%; in assay [2], 60.5%; in assay [3] it was 88.9%; in [4], 119%; in assay [5], 74.2%; in assay [6] it was 64%. Moreover, the growth in [7] was 52.5%; in [8], 59%; in assay [10] it was 59.1%; in assay [9], 46.7%.
Regarding `Cn1ccc2c1CC1CN(Cc3ccco3)C(=O)C1C2C(=O)O` (centres undefined), the growth was 94.3% in assay [1]; 103% in [2]; 99.3% in [3]; 96.8% in assay [4]; 102% in [5]; 99.4% in assay [6]. Besides, the growth in assay [7] was 92.3%; in [8], 98%; in assay [9], 117%.
In the case of `CCOC(=O)c1nc2c3ccccc3ccn2c1C(=O)OCC`, the growth in assay [1] was 96.9%; in assay [2] it was 97.2%; in assay [3], 95.1%; in assay [4] it was 102%; in assay [5], 118%; in [6], 103%. The growth in assay [7] was 88.3%; in [8] it was 103%; in assay [9] it was 109%.
As for `COc1ccc(/C=C/C(=O)Nc2cc(/C=C\c3cc(OC)c(OC)c(OC)c3)cc(OC)c2OC)cc1OC`, the growth in [1] is 0.824% (active); in assay [2], 37.6%; in assay [3], 42.3%; in [4], 33.9%; in assay [5] it was 17.5%; in [6], 46.2%. Besides, the growth was -21.3% (active) in assay [7], 40% in assay [8], 23% in assay [10] and 11.2% in [9].
For the compound `C/C(=N\NC(=O)CSc1nc2ccccc2c(=O)n1Cc1ccc(S(N)(=O)=O)cc1)c1ccc(F)cc1`, the growth is 105% in assay [1]; 102% in assay [2]; 102% in assay [3]; 98.8% in [4]; 103% in assay [5]; 124% in [6]. Further, the growth in assay [7] is 18.1%; in [8], 102%; in assay [10], 104%; in assay [9], 115%.
Regarding `CNCCn1c(=O)c2cc(OC)c(OC)cc2c2ccc3cc4c(cc3c21)OCO4`, the growth in [1] is -18.1% (active); in [2], -98.8% (active); in [3], -14.5% (active); in assay [4], 3.19% (active); in assay [5], -18.4% (active); in assay [6], -5.84% (active). The growth is -35.2% (active) in assay [7], -81.2% (active) in assay [8], -51% (active) in [10] and -61.6% (active) in assay [9].
As for `NNC(=O)c1ccc(-n2nc(-c3ccccc3)c3ccccc32)cc1`, the growth in [1] was 87.8%; in [2], 82.3%; in assay [3], 74.5%; in assay [4], 65.2%; in [5], 97.2%; in assay [6], 87.2%. The growth in assay [7] is 79.8%; in assay [8] it was 95.3%; in [9], 79.8%.
`COc1cc(OC)cc(C(=O)C[n+]2cccc3cc[nH]c32)c1`: the growth was 94.7% in [1]; 94.2% in assay [2]; 93.1% in assay [3]; 99.1% in [4]; 101% in [5]; 88.9% in [6]. In addition, the figures for the growth in [7], in assay [8] and in assay [9] were 93%, 97.6% and 107%, respectively.
In the case of `COc1c(Cl)c2c(c(OC)c1OC)-c1ccc(SC)c(=O)cc1[C@@H](NC(=O)OCC(F)(F)F)CC2`, the growth in assay [1] is 34.1%; in [2], 16.4%; in [3], 33.6%; in assay [4] it was 34.3%; in assay [5], 2.44% (active); in [6], 23.4%. The growth in [7] is 17.9%; in [8], 22.2%; in assay [10], 11%; in assay [9], -0.15% (active).
Turning to `COc1cc2c(=O)n(CCN)c3c4cc5c(cc4ccc3c2cc1OC)OCO5`, the growth in [1] is 14.2%; in [2] it was -66% (active); in assay [3], -72.1% (active); in [4], -51.2% (active); in assay [5], -76.5% (active); in assay [6], 49.6%. In addition, the growth in [7] is -7.78% (active); in [8], -76.5% (active); in assay [10] it was -79.3% (active); in [9], -0.566% (active).
`C/C=C(\C)C(=O)NC1=CC[C@@]2(C)C(=CCC3C2CC[C@@]2(C)C3CC[C@@H]2C(C)N(C)C)C1=O` (some centres undefined): the growth is 39.2% in assay [1]; 89.6% in [2]; 36.9% in assay [3]; 46.4% in assay [4]; 17.4% in assay [5]; 40.6% in assay [6]. The growth in [7] was 77.9%; in assay [8] it was 60.8%; in assay [10], 44.2%; in assay [9], -8.4% (active).
